Laboratory results as given in PubChem BioAssay AID488789 (Broad Institute, 2010).
Potency and affinity values are given separately. Results filed as inconclusive are left out. Entries that show only a call come without a potency. Calls of active or inactive are those of the source.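 How the source made its calls: active means samples whose fitted half-maximal inhibition concentration is no more than ten times the top valid dose tested; inconclusive means flat response between -70 and -30, or invalid curve fit; inactive means flat within 30 of zero, potency above limit, or signal rising.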

Molecular target: Trypsin (Sus scrofa) (UniProt P00761)
Sequence (P00761 whole entry, looked up): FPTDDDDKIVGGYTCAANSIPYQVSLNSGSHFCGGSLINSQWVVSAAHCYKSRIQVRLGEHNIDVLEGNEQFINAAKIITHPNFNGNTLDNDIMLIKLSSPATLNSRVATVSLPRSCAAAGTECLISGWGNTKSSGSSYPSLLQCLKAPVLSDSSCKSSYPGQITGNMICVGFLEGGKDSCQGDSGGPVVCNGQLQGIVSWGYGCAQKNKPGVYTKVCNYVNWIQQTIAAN
Assay: porcine trypsin inhibitors, dose response, selectivity assay for Rce1 protease inhibitor project, biochemical, quenched peptide fluorescence, cherry-pick (AID 488789);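 further: more negative means stronger trypsin inhibition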
Conditions: quenched peptide cleavage fluorescence; series mostly up to 10 µM

`NC(=O)[C@H]1CC2(CC(c3cccc(NC(=O)COc4ccc(Cl)cc4)c3)=NO2)CN1C(=O)C(c1ccccc1)c1ccccc1` (stereo not given in full) was tested. Which outcome did it give?
The outcome was “inactive”.

For `COc1ccc(-c2oc3ncn(Cc4ccco4)c(=N)c3c2-c2ccc(OC)cc2)cc1`, which outcome is on record?
Its outcome is “inactive”.

Which outcome does the source give for `Oc1c(N=NC(=S)Nc2ccccc2F)c2ccccc2n1Cc1ccccc1F` here?
The outcome was “inactive”.

For `COCc1c(C(=O)N/N=C/C2CC=CCC2)nnn1-c1nonc1N` (stereo not given), which outcome is on record?
Its outcome is “inactive”.

`COc1ccc(C)cc1NC(=O)CN1C(=O)COc2ccc(S(=O)(=O)N3CCOCC3)cc21` was tested. Which outcome did it give?
Its outcome is “inactive”.

With `COc1ccc(Cc2nc3ccc(C(=O)N4CCCC4)cc3o2)cc1` as the compound, how does the outcome read?
The outcome was “inactive”.

For `COc1ccc(NS(=O)(=O)c2ccc3oc(=O)c4[nH]c(=O)c(=O)n(C)c4c3c2)cc1`, which outcome is on record?
The outcome was “inactive”.

`N/C(Cc1ccc([N+](=O)[O-])cc1)=N\OC(=O)c1ccc2ccccc2c1` was tested. Which outcome did it give?
Its outcome is “inactive”.

How did the outcome turn out when `CCCCCCCCNC(C)C(O)c1ccc(SC(C)C)cc1` (stereo not given) was run?
Its outcome is “inactive”.

For `CCOc1ccccc1CNC(=O)c1cc2occc2n1C`, which outcome is on record?
Its outcome is “inactive”.

For `CCCCCCCCCCC[N+](C)(C)CC/C=C1/c2ccccc2Sc2ccc(Cl)cc21`, which outcome is on record?
The outcome was “inactive”.

How did the outcome turn out when `O=C(Nc1ccc(S(=O)(=O)Nc2ccccc2)cc1)C1COc2ccccc2O1` (stereo not given) was run?
The outcome was “inactive”.

Which outcome does the source give for `CCCCn1c(=O)[nH]c(=O)c2c1nc(-c1ccc(OC)c(Br)c1)n2CC(C)C` here?
The outcome was “inactive”.

How did the outcome turn out when `O=C(N/N=C/C1CC=CCC1)c1ccc(O)cc1O` (stereo not given) was run?
Its outcome is “inactive”.

`O=C(N/N=C/c1cn(Cc2ccccc2)c2ccccc12)c1cc(O)cc(O)c1` was tested. Which outcome did it give?
Its outcome is “inactive”.

With `CN1CCN(Cc2c(C(=O)N/N=C/c3cccc(Br)c3)nnn2-c2nonc2N)CC1` as the compound, how does the outcome read?
Its outcome is “inactive”.

Which outcome does the source give for `Cc1cc(C)cc(Nc2nc(-c3ccc(S(=O)(=O)N4CCCC4)cc3)cs2)c1` here?
The outcome was “inactive”.

`CCCCOc1ccc(Cc2c(COCC)[nH]c(=S)[nH]c2=O)cc1` was tested. Which outcome did it give?
Its outcome is “inactive”.

With `Cc1ccc(C(=O)c2c3ccc(C(F)(F)F)cc3[n+]([O-])n2CCCC(N)=O)cc1` as the compound, how does the outcome read?
The outcome was “inactive”.

How did the outcome turn out when `C/C(CC(=O)NCc1ccco1)=N\NC(=O)c1ccc([N+](=O)[O-])cc1Cl` was run?
The outcome was “inactive”.
